Bioassay records from PubChem.
HT1080 IDH1KD tx: qHTS for induction of synthetic lethality in tumor cells producing 2HG: qHTS for the HT-1080-IDH1KD cell line. HT-1080 IDH1 knockdown viability, ATP luminescence, 48 h. Potency, µM (doses to about 46.1 µM), without a hit: top-dose activity, negative = toxicity, usual class: cytotoxic. 360,000 tested, 2% active;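 also: 0% = DMSO wells and -100% = cell-free medium wells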
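HT-1080-IDH1KD cells (IDH1 knocked down), 750/well in RPMI with 5% FBS, treated with compound 48 h at 37 degrees C. Viability by CellTiter-Glo luminescence, normalised to DMSO and no-cell wells; concentration-response curves classed.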
KB-3-1 tox: qHTS assay for MDR1-selective chemotherapeutics: Primary screen using the parental adenocarcinoma cell KB-3-1. KB-3-1 viability, CellTiter-Glo ATP luminescence, 72 h. Potency, µM (titrated, usually from 46.1 µM), hits mostly cytotoxic. 400,000 tested, 1.4% active; also: nearly all actives have a fitted effect of over 60% in size
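Parental KB-3-1 viability, qHTS format: 72 h compound exposure, 37 °C; CellTiter-Glo; media-only wells and DMSO plates as controls; concentration-effect fits on corrected data.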
HT1080NT lethal: qHTS for induction of synthetic lethality in tumor cells producing 2HG: qHTS for the HT-1080-NT fibrosarcoma cell line; AID 686970, 2013; 360,000 tested, 1.6% active; Potency, µM (doses to about 46.1 µM), inactives show top-dose activity, negative = less viability, hits mostly cytotoxic; HT-1080-NT fibrosarcoma viability, CellTiter-Glo ATP luminescence, 48 h;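 also: NT is the 2HG producing partner of a matched IDH1 knockdown line; 0% = DMSO-treated cells and -100% = media-only wells without cells; nearly all actives have a fitted effect of over 55% in size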
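A 48-hour cytotoxicity screen used HT-1080-NT cells plated 2 hours before compound delivery. ATP-based CellTiter-Glo luminescence measured viability, normalized to DMSO and no-cell controls.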
KB-V1 MDR tox: qHTS assay for MDR1-selective chemotherapeutics: Primary screen using the drug-selected MDR subline cells KB-V1 | KB-V1 MDR cells viability, CellTiter-Glo, 72 h | Potency, µM (doses to about 46.1 µM), usual class: cytotoxic | 400,000 tested, 3.4% active | AID 1347076, 2019; also: nearly all actives have a fitted effect of over 60% in size
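Cells of the MDR subline KB-V1 are plated, dosed with compound at multiple concentrations, and incubated 72 h at 37 degrees C; CellTiter-Glo is then added and luminescence read after 10 min.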
TDP1 cell CPT: qHTS for Inhibitors of human tyrosyl-DNA phosphodiesterase 1 (TDP1): qHTS in cells in presence of CPT; chicken DT40 Tdp1-/-;hTDP1 cells + 20 nM CPT, ATP luminescence, 48 h; Potency, µM (series often up to 46.2 µM), inactives show at the top dose activity change, negative = growth inhibition, usual class: inhibitors; 420,000 tested, 12% active; also: nearly all actives have a fitted effect of over 55% in size
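Chicken DT40 Tdp1-/- cells stably complemented with human TDP1 were seeded at 400 cells/well in medium containing 20 nM camptothecin, exposed to pin-transferred compounds, and grown at 37 °C for at least 48 hr. Viability was read as ATP luminescence.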
TDP1 cell noCPT: qHTS for Inhibitors of human tyrosyl-DNA phosphodiesterase 1 (TDP1): qHTS in cells in absence of CPT; DT40 Tdp1-/- hTDP1 cells, no CPT, ATP luminescence, 48 h; Potency, µM (top dose mostly 46.2 µM), for the others: at the highest dose activity change, negative = growth inhibition, most hits filed as inhibitors; 420,000 tested, 15% active; AID 686978, 2013; also: nearly all actives have a fitted effect of over 55% in size
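Camptothecin absent (DMSO only). Human TDP1-complemented DT40 knockout cells, 400 cells/well, 37 °C for minimum 48 hr; ATP measured via CellTiter-Glo, 30 min dark incubation, luminescence.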
* marks the source's active call; other numbers are inactive results; ! = a repeat was not active. The list is not random: actives were taken first. Their share in the collection is about 19%. Calls follow the shape of the dose curve; as a rule, active = well fitted curve in the direction sought with a large enough effect; inconclusive = small, poorly fitted or top-dose-only effect, or another doubt; inactive = no such curve, though single readings can be large; an effect the other way counts as inactive or inconclusive. Unless noted, % is scaled to controls: 0 for no effect and ±100 for the full control effect; potency is read from the fitted curve at half-maximal effect.

What do the screens show for `COCCCN1C(=O)c2[nH]nc(-c3cc(C)cc(C)c3O)c2C1c1ccc(O)c(OC)c1` (configuration not stated)?
HT1080 IDH1KD tx: -10%; KB-3-1 tox: inconclusive; HT1080NT lethal: -4%; KB-V1 MDR tox: 21µM*; TDP1 cell CPT: 21µM*; TDP1 cell noCPT: inconclusive

What do the screens show for `COc1cc(CNCCO)cc(Cl)c1OCc1ccc(Cl)cc1Cl`?
HT1080 IDH1KD tx: 16µM*; KB-3-1 tox: inactive; HT1080NT lethal: 21µM*; KB-V1 MDR tox: inactive; TDP1 cell CPT: inconclusive; TDP1 cell noCPT: 21µM*

Results for Cc1cccc(NC(=O)CN2C(=O)N/C(=C/c3cc(C)n(C(C)C)c3C)C2=O)c1 ?
HT1080 IDH1KD tx: -8%; KB-3-1 tox: inactive; HT1080NT lethal: -4%; KB-V1 MDR tox: inactive; TDP1 cell CPT: inconclusive; TDP1 cell noCPT: inconclusive

What do the screens show for `O=C(c1noc2c1CCCC2)N1CCCC(N2CCN(c3ccccc3F)CC2)C1` (configuration not stated)?
HT1080 IDH1KD tx: 12%; KB-3-1 tox: inactive; HT1080NT lethal: 0%; KB-V1 MDR tox: inactive; TDP1 cell CPT: 29µM*; TDP1 cell noCPT: inconclusive

How did CCOC(=O)N1CCN(C(=O)CNC2CCCCCCC2)CC1 do in these assays?
HT1080 IDH1KD tx: 0%; KB-3-1 tox: inactive; HT1080NT lethal: -15%; KB-V1 MDR tox: inactive; TDP1 cell CPT: 4%; TDP1 cell noCPT: 6%

Results for CCc1ccc(NS(=O)(=O)c2[nH]ncc2C(=O)OC)cc1 ?
KB-3-1 tox: inactive; KB-V1 MDR tox: inconclusive; TDP1 cell CPT: -16%; TDP1 cell noCPT: inconclusive

How did COc1cccc(CNC(=O)C(Cc2ccccc2)NS(=O)(=O)c2ccc3c(c2)CCN3C(C)=O)c1 (configuration not stated) do in these assays?
KB-3-1 tox: inactive; KB-V1 MDR tox: inactive; TDP1 cell CPT: -21%; TDP1 cell noCPT: -23%

Results for Cc1cccc(C(=O)Nc2ccc(N3CCC(N4CCCCC4)CC3)c(C(=O)O)c2)c1 ?
KB-3-1 tox: inactive; KB-V1 MDR tox: inactive; TDP1 cell CPT: 0%; TDP1 cell noCPT: -2%

What do the screens show for `CC(=O)c1ccc(NC(=O)Nc2nnc(-c3ccncc3)s2)cc1`?
KB-3-1 tox: inactive; KB-V1 MDR tox: inactive

Results for O=C(NCCCN1CCOCC1)c1ccc2c(c1)N(Cc1cccc(Cl)c1)C(=O)c1ccccc1S2 ?
TDP1 cell CPT: inconclusive; TDP1 cell noCPT: 23µM*

How did CC(C)c1ccc(NC(=O)c2ccc(F)c(S(=O)(=O)N3CCCC3)c2)cc1 do in these assays?
TDP1 cell CPT: 10µM*; TDP1 cell noCPT: inconclusive

Results for CC(=O)NCCNc1nc(-c2ccc(C(=O)N(C)C)cc2)nc2ccccc12 ?
TDP1 cell CPT: inconclusive; TDP1 cell noCPT: -29%

What do the screens show for `CSc1ccccc1Nc1ncnc(N)n1`?
HT1080 IDH1KD tx: 0%; KB-3-1 tox: inactive; HT1080NT lethal: 5%; KB-V1 MDR tox: inactive; TDP1 cell CPT: 7%; TDP1 cell noCPT: -1%

How did COc1ccc(C(O)c2nc(-c3ccncc3)cs2)cc1 (configuration not stated) do in these assays?
HT1080 IDH1KD tx: -28%; KB-3-1 tox: inactive; HT1080NT lethal: inconclusive; KB-V1 MDR tox: inactive; TDP1 cell CPT: 18µM*; TDP1 cell noCPT: 10µM*

How did COc1cc(NC(=O)C2CCCN2C(=O)C2CCC(C)CC2)cc(OC)c1OC (configuration not stated) do in these assays?
HT1080 IDH1KD tx: 12%; KB-3-1 tox: inactive; HT1080NT lethal: 13%; KB-V1 MDR tox: inactive; TDP1 cell CPT: inconclusive; TDP1 cell noCPT: inconclusive

How did Cc1csc(=O)n1CC(=O)Nc1nc2ccccc2s1 do in these assays?
HT1080 IDH1KD tx: 1%; KB-3-1 tox: inactive; HT1080NT lethal: 0%; KB-V1 MDR tox: inconclusive; TDP1 cell CPT: -10%; TDP1 cell noCPT: -8%

What do the screens show for `CCN(CC)CCCN(C(=O)c1ccc(F)cc1)c1nc(-c2ccc(OC)cc2)cs1`?
HT1080 IDH1KD tx: 23µM*; KB-3-1 tox: inactive; HT1080NT lethal: inconclusive; KB-V1 MDR tox: inactive; TDP1 cell CPT: 13µM*; TDP1 cell noCPT: 10µM*

Results for Cc1ccccc1C(=O)NNS(=O)(=O)c1ccc(F)cc1 ?
HT1080 IDH1KD tx: 0%; KB-3-1 tox: inactive; HT1080NT lethal: -2%; KB-V1 MDR tox: inactive; TDP1 cell CPT: 1%; TDP1 cell noCPT: -1%

How did COc1ccc(N2CCC(CNC(=O)Nc3ccccc3)C2)cc1 (configuration not stated) do in these assays?
HT1080 IDH1KD tx: 8%; KB-3-1 tox: inactive; HT1080NT lethal: 1%; KB-V1 MDR tox: 16µM*; TDP1 cell CPT: -8%; TDP1 cell noCPT: inconclusive

How did O=C(c1ccc(-c2nc3ccccc3s2)s1)N1CCOCC1 do in these assays?
HT1080 IDH1KD tx: inconclusive; KB-3-1 tox: inconclusive; HT1080NT lethal: 8.2µM*; KB-V1 MDR tox: inconclusive; TDP1 cell CPT: inconclusive; TDP1 cell noCPT: inconclusive

How did COc1cc(NC(=O)CSc2nc3ccccc3n2-c2ccccc2)c(C)cc1[N+](=O)[O-] do in these assays?
HT1080 IDH1KD tx: -5%; KB-3-1 tox: inactive; HT1080NT lethal: 0%; KB-V1 MDR tox: 8.2µM*; TDP1 cell CPT: inconclusive; TDP1 cell noCPT: inconclusive
